# A number with no mark means an inactive call. Records with an inconclusive call do not appear. A call without a number means that no potency is given here. Activity calls are given as the source filed them. The call rests on the fitted dose curve; in most records, active means well fitted curve in the direction sought with a large enough effect in the repeat runs; inconclusive means weak or mixed curves; inactive means no such curve, though single readings can be large; an effect the other way counts as inactive or inconclusive.
# Assays:
# [1] = A CellTox Green Cytotoxicity Assay to monitor cytotoxicity in HEK293 cells - 40 hour (AID 1224871); further: nearly all actives have a fitted effect of over 45% in size; further: potency means the concentration at half of the fitted maximal effect
# Procedure, shortened: (§1)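 HEK293 cells, 600/well, were preincubated 5 hours and then exposed to compounds at 37 C for up to 40 hours. A cell-impermeant cyanine dye staining dead-cell DNA was read by fluorescence at 0, 8, 16, 24, 32 and 40 h time points.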
# [2] = qHTS RealTime-Glo MT Cell Viability Assay in HEK293 cells - 16 hour (AID 1224872); further: nearly all actives have a fitted effect of over 50% in size; further: potency means the concentration at half of the fitted maximal effect; on activity change, negative = cytotoxicity: top concentration of the series differs between compounds
# Procedure, shortened: (§2)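 Tox21 10K qHTS, HEK293, 600 cells/well, RealTime-Glo reagent co-dispensed with cells; 5 h preincubation, compound by pintool, 37 C, luminescence at 0–40 h.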
# [3] = qHTS RealTime-Glo MT Cell Viability Assay in HepG2 cells - 8 hour (AID 1224873); further: nearly all actives have a fitted effect of over 55% in size; further: potency means the concentration at half of the fitted maximal effect
# Procedure, shortened: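 HepG2 cells mixed with RealTime-Glo MT reagents (NanoLuc plus cell-permeant prosubstrate) were seeded at 600 cells/well, incubated 5 h at 37 C/5% CO2, then pinned with compounds in DMSO; nonlytic luminescence tracked viability during 40 h treatment.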
# [4] = qHTS RealTime-Glo MT Cell Viability Assay in HEK293 cells - 40 hour (AID 1224874); settings: RealTime-Glo luminescence; max response: active compounds read low; further: nearly all actives have a fitted effect of over 50% in size; further: potency means the concentration at half of the fitted maximal effect
# Procedure, shortened: (§3)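 600 cells/well were plated with the nonlytic NanoLuc/prosubstrate reagent, pre-incubated 5 h, then given 23 nL of compound in DMSO. Incubation at 37 C for 40 h, with luminescence from viable-cell-reduced substrate read repeatedly from 0 h.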
# [5] = A CellTox Green Cytotoxicity Assay to monitor cytotoxicity in HEK293 cells - 24 hour (AID 1224875); further: nearly all actives have a fitted effect of over 45% in size; further: potency means the concentration at half of the fitted maximal effect; on activity change: series mostly up to about 77 µM
# Procedure, shortened: as §1
# [6] = A CellTox Green Cytotoxicity Assay to monitor cytotoxicity in HepG2 cells - 16 hour (AID 1224876); further: nearly all actives have a fitted effect of over 45% in size; further: potency means the concentration at half of the fitted maximal effect
# Procedure, shortened: (§4)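 HepG2 cells, 600/well, preincubated 5 h with CellTox Green dye, then exposed to Tox21 compounds in DMSO at 37 C for up to 40 h. Dead-cell DNA fluorescence read at the indicated time point.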
# [7] = qHTS RealTime-Glo MT Cell Viability Assay in HepG2 cells - 32 hour (AID 1224877); further: nearly all actives have a fitted effect of over 55% in size; further: potency means the concentration at half of the fitted maximal effect
# Procedure, shortened: (§5)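 Cells + NanoLuc/prosubstrate dispensed (600 cells/well) → 5 h at 37 C/5% CO2 → compounds in DMSO transferred → 40 h incubation at 37 C, luminescence read at 0, 8, 16, 24, 32, 40 h.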
# [8] = A CellTox Green Cytotoxicity Assay to monitor cytotoxicity in HepG2 cells - 24 hour (AID 1224878); further: nearly all actives have a fitted effect of over 45% in size; further: potency means the concentration at half of the fitted maximal effect
# Procedure, shortened: as §4
# [9] = A CellTox Green Cytotoxicity Assay to monitor cytotoxicity in HepG2 cells - 40 hour (AID 1224879); further: nearly all actives have a fitted effect of over 40% in size; further: potency means the concentration at half of the fitted maximal effect
# Procedure, shortened: as §4
# [10] = qHTS RealTime-Glo MT Cell Viability Assay in HEK293 cells - 0 hour (AID 1224880)
# Procedure, shortened: as §3
# [11] = A CellTox Green Cytotoxicity Assay to monitor cytotoxicity in HEK293 cells - 32 hour (AID 1224881); further: nearly all actives have a fitted effect of over 40% in size; further: potency means the concentration at half of the fitted maximal effect
# Procedure, shortened: as §1
# [12] = A CellTox Green Cytotoxicity Assay to monitor cytotoxicity in HepG2 cells - 0 hour (AID 1224882); further: nearly all actives have a fitted effect of over 35% in size
# Procedure, shortened: as §4
# [13] = A CellTox Green Cytotoxicity Assay to monitor cytotoxicity in HepG2 cells - 32 hour (AID 1224883); further: nearly all actives have a fitted effect of over 50% in size; further: potency means the concentration at half of the fitted maximal effect
# Procedure, shortened: as §4
# [14] = qHTS RealTime-Glo MT Cell Viability Assay in HepG2 cells - 16 hour (AID 1224885); further: nearly all actives have a fitted effect of over 50% in size; further: potency means the concentration at half of the fitted maximal effect
# Procedure, shortened: as §5
# [15] = qHTS RealTime-Glo MT Cell Viability Assay in HEK293 cells - 24 hour (AID 1224886); further: nearly all actives have a fitted effect of over 50% in size; further: potency means the concentration at half of the fitted maximal effect; on activity change, negative = cytotoxicity: top concentration of the series differs between compounds
# Procedure, shortened: as §2
# [16] = qHTS RealTime-Glo MT Cell Viability Assay in HEK293 cells - 8 hour (AID 1224887); further: nearly all actives have a fitted effect of over 50% in size; further: potency means the concentration at half of the fitted maximal effect; on activity change, negative = cytotoxicity: top concentration of the series differs between compounds
# Procedure, shortened: as §3
# [17] = A CellTox Green Cytotoxicity Assay to monitor cytotoxicity in HEK293 cells - 16 hour (AID 1224888); further: nearly all actives have a fitted effect of over 35% in size; further: potency means the concentration at half of the fitted maximal effect
# Procedure, shortened: as §1
# [18] = qHTS RealTime-Glo MT Cell Viability Assay in HepG2 cells - 0 hour (AID 1224889); further: nearly all actives have a fitted effect of over 50% in size
# Procedure, shortened: as §5
# [19] = A CellTox Green Cytotoxicity Assay to monitor cytotoxicity in HepG2 cells - 8 hour (AID 1224890); further: nearly all actives have a fitted effect of over 45% in size; further: potency means the concentration at half of the fitted maximal effect
# Procedure, shortened: as §4
# [20] = A CellTox Green Cytotoxicity Assay to monitor cytotoxicity in HEK293 cells - 8 hour (AID 1224884); further: nearly all actives have a fitted effect of over 35% in size
# Procedure, shortened: as §1
compound,measurement,setting,value
CC(O)C(=O)[O][Hg][c]1ccccc1 (stereo unspecified),Potency,[1],977 nM (active)
same,Potency,[2],1.1 µM (active)
same,Potency,[3],2.19 µM (active)
same,Potency,[4],977 nM (active)
same,Potency,[5],21.9 µM (active)
same,Potency,[6],2.75 µM (active)
same,Potency,[7],2.75 µM (active)
same,Potency,[8],2.45 µM (active)
same,Potency,[9],1.95 µM (active)
same,Potency,[10],inactive
same,Potency,[11],3.09 µM (active)
same,Potency,[12],inactive
same,Potency,[13],2.19 µM (active)
same,Potency,[14],2.19 µM (active)
same,Potency,[15],977 nM (active)
same,Potency,[16],1.55 µM (active)
same,Potency,[17],24.5 µM (active)
same,Potency,[18],inactive
same,Potency,[19],2.75 µM (active)
CC(Cc1ccccc1)N(C)Cc1ccco1 (stereo unspecified),Potency,[1],inactive
same,Potency,[2],inactive
same,Potency,[3],inactive
same,max response,[4],0.354%
same,Potency,[5],inactive
same,Potency,[6],inactive
same,Potency,[7],inactive
same,Potency,[8],inactive
same,Potency,[9],inactive
same,Potency,[10],inactive
same,Potency,[11],inactive
same,Potency,[12],inactive
same,Potency,[13],inactive
same,Potency,[20],inactive
same,Potency,[14],inactive
same,Potency,[15],inactive
same,Potency,[16],inactive
same,Potency,[17],inactive
same,Potency,[18],inactive
same,Potency,[19],inactive
BrCCCBr,Potency,[1],inactive
same,Potency,[2],inactive
same,Potency,[3],inactive
same,max response,[4],6.85%
same,Potency,[5],inactive
same,Potency,[6],inactive
same,Potency,[7],inactive
same,Potency,[8],inactive
same,Potency,[9],inactive
same,Potency,[10],inactive
same,Potency,[11],inactive
same,Potency,[12],inactive
same,Potency,[13],inactive
same,Potency,[20],inactive
same,Potency,[14],inactive
same,Potency,[15],inactive
same,Potency,[16],inactive
same,Potency,[17],inactive
same,Potency,[18],inactive
same,Potency,[19],inactive
Nc1nc(N)nc(Cl)n1,Potency,[1],inactive
same,Potency,[2],inactive
same,Potency,[3],inactive
same,max response,[4],1.73%
same,Potency,[5],inactive
same,Potency,[6],inactive
same,Potency,[7],inactive
same,Potency,[8],inactive
same,Potency,[9],inactive
same,Potency,[10],inactive
same,Potency,[11],inactive
same,Potency,[12],inactive
same,Potency,[13],inactive
same,Potency,[20],inactive
same,Potency,[14],inactive
same,Potency,[16],inactive
same,Potency,[17],inactive
same,Potency,[18],inactive
same,Potency,[19],inactive
CC(C)C(Br)C(=O)NC(N)=O (stereo unspecified),Potency,[1],inactive
same,Potency,[2],inactive
same,Potency,[3],inactive
same,max response,[4],7.13%
same,Potency,[5],inactive
same,Potency,[6],inactive
same,Potency,[7],inactive
same,Potency,[8],inactive
same,Potency,[9],inactive
same,Potency,[10],inactive
same,Potency,[11],inactive
same,Potency,[12],inactive
same,Potency,[13],inactive
same,Potency,[14],inactive
same,Potency,[16],inactive
same,Potency,[17],inactive
same,Potency,[18],inactive
same,Potency,[19],inactive
NC(=O)C(Cl)Cl,Potency,[1],inactive
same,Potency,[2],inactive
same,Potency,[3],inactive
same,max response,[4],3.34%
same,Potency,[5],inactive
same,Potency,[6],inactive
same,Potency,[7],inactive
same,Potency,[8],inactive
same,Potency,[9],inactive
same,Potency,[10],inactive
same,Potency,[11],inactive
same,Potency,[12],inactive
same,Potency,[13],inactive
same,Potency,[20],inactive
same,Potency,[14],inactive
same,Potency,[15],inactive
same,Potency,[16],inactive
same,Potency,[17],inactive
same,Potency,[18],inactive
same,Potency,[19],inactive
O=C(Cl)c1ccccc1F,Potency,[1],inactive
same,Potency,[2],inactive
same,Potency,[3],inactive
same,max response,[4],-0.0017%
same,Potency,[5],inactive
same,Potency,[6],inactive
same,Potency,[7],inactive
same,Potency,[8],inactive
same,Potency,[9],inactive
same,Potency,[10],inactive
same,Potency,[11],inactive
same,Potency,[12],inactive
same,Potency,[13],inactive
same,Potency,[14],inactive
same,Potency,[16],inactive
same,Potency,[17],inactive
same,Potency,[18],inactive
same,Potency,[19],inactive
O.O.O.O.O.O.O=S(=O)([O-])[O-].[Ni+2],Potency,[1],inactive
same,Potency,[2],inactive
same,Potency,[3],inactive
same,max response,[4],-26.5%
same,Potency,[5],inactive
same,Potency,[6],inactive
same,Potency,[7],inactive
same,Potency,[8],inactive
same,Potency,[9],inactive
same,Potency,[10],inactive
same,Potency,[11],inactive
same,Potency,[12],inactive
same,Potency,[13],inactive
same,Potency,[14],inactive
same,Potency,[15],inactive
same,Potency,[16],inactive
same,Potency,[17],inactive
same,Potency,[19],inactive
CC(=O)[O-].CC(=O)[O-].CC(=O)[O-].[Sb+3],cytotoxicity increase,[1],2.55% [at 2.72 µM]
same,"activity change, negative = cytotoxicity",[2],1.77% [at 2.72 µM]
same,"viability change, negative = cytotoxic",[3],-4.57% [at 2.72 µM]
same,max response,[4],11.6%
same,activity change,[5],"1.85% [at 2.72 µM, active compounds read high]"
same,cytotoxicity increase,[6],-16% [at 2.72 µM]
same,"activity change, negative = cytotoxic",[7],8.41% [at 2.72 µM]
same,cytotoxicity,[8],-19.2% [at 2.72 µM]
same,cytotoxicity increase,[9],-22.4% [at 2.72 µM]
same,"activity change, negative = cytotoxicity",[10],-11.8% [at 2.72 µM]
same,cytotoxicity increase,[11],3.11% [at 2.72 µM]
same,cytotoxicity,[12],-11% [at 2.72 µM]
same,cytotoxicity increase,[13],-22.1% [at 2.72 µM]
same,cytotoxicity increase,[20],-0.782% [at 2.72 µM]
same,"activity change, negative = cytotoxic",[14],-7.09% [at 2.72 µM]
same,"activity change, negative = cytotoxicity",[16],-4.44% [at 2.72 µM]
same,activity change,[17],"0.422% [at 2.72 µM, active compounds read high]"
same,cytotoxicity increase,[19],-8.87% [at 2.72 µM]
COc1c2c(cc3c1OCO3)CCN(C)C2,Potency,[1],inactive
same,Potency,[2],inactive
same,Potency,[3],inactive
same,max response,[4],-9.04%
same,Potency,[5],inactive
same,Potency,[6],inactive
same,Potency,[7],inactive
same,Potency,[8],inactive
same,Potency,[9],inactive
same,Potency,[10],inactive
same,Potency,[11],inactive
same,Potency,[12],inactive
same,Potency,[13],inactive
same,Potency,[14],inactive
same,Potency,[16],inactive
same,Potency,[17],inactive
same,Potency,[18],inactive
same,Potency,[19],inactive
CCOP(=O)(OCC)Oc1nc(Cl)c(Cl)cc1Cl,Potency,[1],inactive
same,Potency,[2],inactive
same,Potency,[3],inactive
same,max response,[4],-5.34%
same,Potency,[5],inactive
same,Potency,[6],inactive
same,Potency,[7],inactive
same,Potency,[8],inactive
same,Potency,[9],inactive
same,Potency,[10],inactive
same,Potency,[11],inactive
same,Potency,[12],inactive
same,Potency,[13],inactive
same,Potency,[20],inactive
same,Potency,[14],inactive
same,Potency,[16],inactive
same,Potency,[17],inactive
same,Potency,[18],inactive
same,Potency,[19],inactive
ClCBr,Potency,[1],inactive
same,Potency,[2],inactive
same,Potency,[3],inactive
same,max response,[4],7.13%
same,Potency,[5],inactive
same,Potency,[6],inactive
same,Potency,[7],inactive
same,Potency,[8],inactive
same,Potency,[9],inactive
same,Potency,[10],inactive
same,Potency,[11],inactive
same,Potency,[12],inactive
same,Potency,[13],inactive
same,Potency,[14],inactive
same,Potency,[15],inactive
same,Potency,[16],inactive
same,Potency,[17],inactive
same,Potency,[18],inactive
same,Potency,[19],inactive

# — PubChem BioAssay (Tox21)
